KB-3-1 tox: qHTS assay for MDR1-selective chemotherapeutics: Primary screen using the parental adenocarcinoma cell KB-3-1; KB-3-1 viability, CellTiter-Glo ATP luminescence, 72 h; hit rate 1.4% among 400,000; AID 1347075, 2019; Potency, µM (top dose mostly 46.1 µM), usual class: cytotoxic; also: % is scaled to controls: 0 for no effect and ±100 for the full control effect; nearly all actives have a fitted effect of over 60% in size
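Cells are dispensed, compounds pinned in, plates held at 37 °C for 72 h, then CellTiter-Glo is added and luminescence read after 10 minutes. Cell line: parental KB-3-1 in phenol-red-free DMEM, 10% FBS.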
ATXN2 expr inh: Primary qHTS for Inhibitors of ATXN expression | hit rate 0.72% among 360,000 | Potency, µM (series often up to 57 µM), without a hit: top-dose activity change, negative = inhibition, usual class: inhibitors | HEK-293 ATXN2-luciferase reporter, luminescence, 24 h | AID 1745845, 2022; also: % is scaled to controls: 0 for no effect and ±100 for the full control effect; nearly all actives have a fitted effect of over 55% in size
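qHTS (up to 57 uM final) was run with 24 h compound exposure of reporter cells at 37 °C. Each well was multiplexed: SteadyGlo luminescence measured ATXN2-luciferase expression after a fluorogenic Gly-Phe-AFC viability readout (25 uM final).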
HT1080 IDH1KD tx: qHTS for induction of synthetic lethality in tumor cells producing 2HG: qHTS for the HT-1080-IDH1KD cell line; HT-1080 IDH1 knockdown viability, ATP luminescence, 48 h; hit rate 2% among 360,000; Potency, µM (top dose mostly 46.1 µM), inactives show top-dose activity, negative = toxicity, actives largely listed as cytotoxic;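 also: 0% = DMSO wells and -100% = cell-free medium wells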
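Assay cells: HT-1080 with IDH1 knockdown, 750 per well, RPMI/5% FBS. Exposure: 48 h at 37 °C following 2 h pre-incubation. Read: CellTiter-Glo luminescence; fitted concentration-response, curve class assigned.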
KB-V1 MDR tox: qHTS assay for MDR1-selective chemotherapeutics: Primary screen using the drug-selected MDR subline cells KB-V1 | hit rate 3.4% among 400,000 | AID 1347076, 2019 | KB-V1 MDR cells viability, CellTiter-Glo, 72 h | Potency, µM (top dose mostly 46.1 µM), usual class: cytotoxic; also: % is scaled to controls: 0 for no effect and ±100 for the full control effect; nearly all actives have a fitted effect of over 60% in size
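qHTS viability screen in drug-selected KB-V1 MDR cells: 72 h compound treatment at 37 degrees C, ATP luminescence end point.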
HT1080-NT tox: qHTS for induction of synthetic lethality in tumor cells producing 2HG: qHTS for the HT-1080-NT fibrosarcoma cell line | HT-1080-NT fibrosarcoma viability, CellTiter-Glo ATP luminescence, 48 h | Potency, µM (highest dose often 46.1 µM), without a hit: at the top dose activity, negative = less viability, hits mostly cytotoxic | hit rate 1.6% among 360,000 | AID 686970, 2013;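 also: NT is the 2HG producing partner of a matched IDH1 knockdown line; 0% = DMSO-treated cells and -100% = media-only wells without cells; nearly all actives have a fitted effect of over 55% in size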
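A 48-hour cytotoxicity screen used HT-1080-NT cells plated 2 hours before compound delivery. ATP-based CellTiter-Glo luminescence measured viability, normalized to DMSO and no-cell controls.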
ATXN viability: Viability Counterscreen for Primary qHTS for Inhibitors of ATXN expression; S2 cells (HEK-293 line with an ATXN2-luciferase reporter) viability, CellTiter-Fluor protease fluorescence, 24 h; Potency, µM (top dose mostly 56.7 µM), most hits filed as cytotoxic; hit rate 0.49% among 400,000; also: nearly all actives have a fitted effect of over 40% in size
* marks the source's active call; other numbers are inactive results; i = inactive; u = inconclusive; x = no result shown; [ ] = dose if it differs, or a comment. An excerpt weighted towards active compounds, which were near 6.2% of everything screened. Calls follow the shape of the dose curve; as a rule, active = well fitted curve in the direction sought with a large enough effect; inconclusive = small, poorly fitted or top-dose-only effect, or another doubt; inactive = no such curve, though single readings can be large; an effect the other way counts as inactive or inconclusive. Potency is read from the fitted curve at half-maximal effect.

SMILES | KB-3-1 tox | ATXN2 expr inh | HT1080 IDH1KD tx | KB-V1 MDR tox | HT1080-NT tox | ATXN viability
COc1ccc(-n2cc(CNCCc3nc(C)cc(C)n3)c(-c3ccccc3Cl)n2)cc1 | i | -27% | 16µM* | u | 16µM* | u
COc1ccccc1NC(=O)Cn1cnc2c(cnn2-c2ccc(C)c(C)c2)c1=O | i | -14% | -15% | 13µM* | 0% | i
COC(=O)[C@@]12C[C@@H](CC(=O)NCc3ccccc3)C(=O)N(CCc3ccc(OC)c(OC)c3)C1=CCC(C)(C)C2 | i | x | -4% | u | -21% | x
Cc1cccc(NC(=O)CN2CCN(CC(=O)NCc3ccc(Cl)cc3Cl)CC2)c1C | i | -4% | 11% | 3.7µM* | -3% | i
O=P(OC1CCCCC1)(OC1CCCCC1)C(O)c1c(Cl)cccc1Cl (centres undefined) | u | -3% | -8% | 18µM* | -2% | i
C/C(=N\NC(=O)C1(C)CC1(Br)Br)c1ccc(NC(=O)C2CCC2)cc1 (centres undefined) | 21µM* | -28% | u | u | u | u
CCOc1ccc(NC(=O)CSc2nnc(C3CC3)n2C2CC2)cc1 | i | -7% | 17% | 13µM* | 9% | i
O=[N+]([O-])c1ccccc1S(=O)(=O)N1CCN(c2nc(-c3cccs3)nc3ccccc23)CC1 | i | x | x | i | x | x
Cc1ccccc1CNCCCSc1nnnn1-c1ccccc1 | i | 3% | x | i | x | i
COc1cccc(NC(=O)Cn2c(=O)n(-c3ccccc3)c(=O)c3ccc(C(=O)NCc4ccc5c(c4)OCO5)cc32)c1 | i | -24% | x | i | x | i
FC(F)(F)c1ccccc1NC(=S)NN=C1CCCCCC1 | u | -11% | 18µM* | u | 13µM* | i
CN(C)c1ncc(C(=O)NCc2ccccc2Cl)cn1 | i | 1% | x | i | x | i
Cc1ccc2c(c1)-c1c(ssc1=S)C(C)(C)N2C(=O)c1ccco1 | i | u | u | i | u | i
COc1ccccc1NS(=O)(=O)c1cc(NC(=O)C2CCC2)ccc1N1CCCCC1 | i | -14% | 1% | i | -3% | i
Cc1cc(-c2nn(-c3ccccc3)cc2/C=C2\SC(N)=NC2=O)ccc1OC(C)C | u | -23% | 2% | 16µM* | 7% | u
COC(=O)c1ccc(NC(=O)Nc2ccccc2F)cc1 | u | 23% | -29% | i | -29% | i
Cc1ccc(CC(=O)NCc2ccc(F)cc2)cc1 | u | x | 7.3µM* | u | 9.2µM* | i
COc1ccc(S(=O)(=O)c2cn(Cc3ccccc3)c3cc(N4CCCC4)c(F)cc3c2=O)cc1 | i | x | x | i | x | x
Cc1ccc(C)c(Cn2c(=O)n(-c3ccccc3)c(=O)c3c4c(sc32)CCCC4)c1 | i | 15% | x | i | x | i
Cc1cccc(NC(=O)C2CCN(S(=O)(=O)c3ccc4c(c3)CCCN4C(=O)C3CCC3)CC2)c1 | i | -8% | x | i | x | i
O=C(NCc1ccc(Cl)cc1)c1noc2c1CCCCC2 | i | 6% | 2% | 21µM* | -5% | i
Cc1ccc(-n2nnnc2SCC(=O)NCC2(N3CCOCC3)CCCCC2)c(C)c1 | i | 4% | -3% | 21µM* | 4% | u
c1ccc(-c2nnc(NC3=NCCC3)o2)cc1 | i | u | -7% | i | 0% | i
CCCCCCCCCCCCCCCCCCNC(=O)OC1CCN(C(=O)OC[C@H](COC(=O)N(Cc2cccc[n+]2CC)C(=O)c2ccccc2OC)OC)CC1 | x | 35µM* | x | x | x | 35µM*
CCOC(=O)CC(=O)CSc1nc2ccc(C)cc2cc1C#N | i | 69% | 7.1µM* | i | u | i
SMILES | KB-3-1 tox | ATXN2 expr inh | HT1080 IDH1KD tx | KB-V1 MDR tox | HT1080-NT tox | ATXN viability
COc1ccc(C(=O)Nc2ncc(C)s2)cc1S(=O)(=O)N1CCOCC1 | u | 7% | -11% | u | 11% | i
Cc1ccc(NC(=O)C(=O)Nc2ccc(C)cn2)nc1 | i | 15% | 4% | i | u | i
CCN(CC)C(=O)c1sc2c(c1C)c(=O)n(-c1ccc(Cl)c(Cl)c1)c(=O)n2CC(=O)Nc1cccc(OC)c1 | i | 5% | x | i | x | i
S=C(SSC(=S)N1CCOCC1)N1CCOCC1 | i | u | 0.73µM* | i | 1.2µM* | u
CCCCC(O)(c1ccc(F)cc1)C(CN1CCOCC1)c1ccc(Cl)cc1 (centres undefined) | u | -29% | u | 8.2µM* | u | i
O=C1CC[C@@H](C(=O)NCC2Cc3cc(Cl)cc(-c4ccc5[nH]ccc5c4)c3O2)N1 (some centres undefined) | x | x | x | x | x | i
O=C(/C=C\c1ccco1)Nc1ccc(N2CCN(C(=O)c3ccccc3)CC2)cc1 | i | 1% | -1% | 23µM* | -1% | i
CCS(=O)(=O)N1CC(=O)N(c2ccccc2C)C(C)(C(=O)NC2CCCCC2)C1 (centres undefined) | i | x | x | i | x | x
Cc1cc(C)c2c(c1)/C(=C/C(=O)c1ccc(Br)s1)C(=O)N2 | 18µM* | 18µM* | u | 23µM* | u | u
CN(C)c1ncnc2c1nnn2C1OC(CO)C(O)C1O (centres undefined) | i | x | 0.46µM* | 1.6µM* | 0.58µM* | u
COc1cccc(-c2cc(C(=O)Nc3ccc(OC)cc3OC)no2)c1 | i | 2% | x | i | x | i
Cc1ccc(-c2nnc(NC3CCCCC3)c3ccccc23)cc1S(=O)(=O)N1CCN(C)CC1 | i | u | -11% | 23µM* | -28% | x
COC(=O)[C@]12CCCCC=C1N(CCc1ccc(OC)c(OC)c1)C(=O)[C@H](CC(=O)NCC13CC4CC(CC(C4)C1)C3)C2 | u | x | u | 18µM* | u | x
Cc1cc(NCCCn2ccnc2)n2nc(-c3ccc(Cl)cc3)cc2n1 | i | 8% | -13% | i | -1% | i
COc1ccc(CCNC(=O)c2ccc3c(c2)ncn3-c2ccc(C(C)C)cc2)cc1OC | i | 25µM* | x | u | x | u

Source: PubChem BioAssay
